Compound activity: PubChem, Johns Hopkins Ion Channel Center
In the library only some 1.6% were active in any assay of this set; here they are far more common.
KCNQ2 block = KCNQ2 (rat) channel inhibition; O88943; CHO-K1 KCNQ2, FluxOR thallium flux, 20 min; stronger effect = lower value; B-score at 10 µM; 1.1% of 310,000 active; AID 2156;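 active means fluorescence ratio B-score at most minus 3 library SDs, with starting brightness B-score within 2 library SDs, cut at about -5.5 in these data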
Target sequence (O88943 whole entry, looked up): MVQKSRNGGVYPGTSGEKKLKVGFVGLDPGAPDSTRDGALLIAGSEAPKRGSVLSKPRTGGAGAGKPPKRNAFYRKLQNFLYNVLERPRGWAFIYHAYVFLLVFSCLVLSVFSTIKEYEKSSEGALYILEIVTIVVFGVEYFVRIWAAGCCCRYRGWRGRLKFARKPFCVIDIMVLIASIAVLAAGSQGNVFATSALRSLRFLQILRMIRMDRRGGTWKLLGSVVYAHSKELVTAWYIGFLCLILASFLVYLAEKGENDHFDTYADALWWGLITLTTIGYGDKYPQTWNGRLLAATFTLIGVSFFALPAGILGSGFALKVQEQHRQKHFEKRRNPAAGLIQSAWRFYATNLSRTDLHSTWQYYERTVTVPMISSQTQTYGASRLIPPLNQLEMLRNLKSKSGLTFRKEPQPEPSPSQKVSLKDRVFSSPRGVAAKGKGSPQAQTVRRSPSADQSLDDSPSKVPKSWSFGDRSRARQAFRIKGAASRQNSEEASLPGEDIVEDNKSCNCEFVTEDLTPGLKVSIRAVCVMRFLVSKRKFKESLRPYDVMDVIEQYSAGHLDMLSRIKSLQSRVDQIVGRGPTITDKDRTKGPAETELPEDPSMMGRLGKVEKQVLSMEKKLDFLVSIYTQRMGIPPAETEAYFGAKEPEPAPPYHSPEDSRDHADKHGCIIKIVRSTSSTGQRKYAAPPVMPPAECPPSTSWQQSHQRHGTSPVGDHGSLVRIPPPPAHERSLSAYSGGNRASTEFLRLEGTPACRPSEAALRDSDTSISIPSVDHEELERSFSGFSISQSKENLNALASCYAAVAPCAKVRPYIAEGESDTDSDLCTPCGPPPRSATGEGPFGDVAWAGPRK
KCNQ2 pot = potentiators of rat KCNQ2 potassium channel | CHO-K1 KCNQ2, FluxOR thallium flux fluorescence; stronger effect = higher value | B-score at 10 µM | 0.54% of 310,000 active;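 active means fluorescence ratio B-score at least 3 SD of library B-scores, with initial fluorescence B-score within 3 of them, cut at about 5.3 in these data; same plate scores as AID 2156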;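 further: B-score of peak minus minimum over baseline fluorescence ratio after K+ and Tl+ stimulus; positive B-score means potentiation of KCNQ2 with more thallium influx and brighter signal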
Kir21 conf inh = confirmation of mouse Kir2.1 potassium channel inhibitors. shares compounds with KCNQ2 pot. 41% of 2,300 active. Tl flux remaining, % of negative control (stronger effect = lower value), % at 10 µM. AID 2032. Kir2.1-expressing cells, FluxOR thallium flux fluorescence; stronger effect = lower value;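 active means Primary-screen hit whose thallium flux fell at least 3 control SD below untreated wells in both duplicates, with normal baseline fluorescence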
HEK293 ctr = alters thallium flux in parental HEK293 cells, Kir2.1 counter-screen | FluxOR signal as % of negative control (100 = no effect), % at 10 µM | shares compounds with KCNQ2 pot | 19% of 2,300 active | AID 2105 | FluxOR thallium flux fluorescence; 0% = unstimulated blank wells;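 active means dye signal at least 3 control SD above or below untreated wells in both duplicates, raw fluorescence within 3, either direction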;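 further: percent is based on the flux ratio of peak minus minimum fluorescence over baseline F0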
CHO-K1 Tl ctr = parental CHO-K1 activity in KCNQ2 potentiator counter-screen; shares compounds with KCNQ2 pot; activity increase over 3SD of controls, % at 10 µM; 43% of 1,200 active; AID 2282; parental CHO-K1 cells, FluxOR thallium flux fluorescence; zero = vehicle mean+3SD, 100% = vehicle-minus-blank window;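 active means signal rise of at least 3 SD above the untreated control mean, in both duplicate wells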;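 further: counter screen of KCNQ2 potentiator hits so any rise reflects channel-independent effects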
KCNQ1 sel pot = human KCNQ1 counter-target activity of KCNQ2 potentiators; 28% of 1,200 active; shares compounds with KCNQ2 pot; CHO KCNQ1 stable, FluxOR thallium flux fluorescence; beyond 3SD, as % of vehicle-control signal; activation over 3SD threshold, % at 10 µM; AID 2283;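 active means fluorescence ratio rise of at least 3 SD of vehicle wells above their mean, in both replicate wells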
KCNQ2 pot confirm = rat KCNQ2 channel potentiator confirmation; shares compounds with KCNQ2 pot; CHO-KCNQ2 cells, FluxOR thallium flux fluorescence; potentiation, less the hit threshold, % at 10 µM; 68% of 1,200 active;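 active means fluorescence ratio rising 3 SD or more over the vehicle control mean in both replicates, plus primary screen hit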;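 further: peak minus minimum thallium fluorescence divided by baseline after K/Tl stimulus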
Kir2-1 sel = tests whether KCNQ2 potentiators also affect mouse Kir2.1; HEK293 Kir2.1, FluxOR thallium flux fluorescence; activity over 3SD threshold, % at 10 µM; 2% of 1,200 active; shares compounds with KCNQ2 pot;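 active means fluorescence ratio rise of at least 3 SD above the vehicle-control mean, seen in both replicates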
KCNQ2 W236L pot = KCNQ2 potentiators acting on retigabine-insensitive rat KCNQ2 W236L mutant | CHO KCNQ2-W236L, automated patch clamp current | 10% of 940 active | shares compounds with KCNQ2 pot | current increase over 3SD of negative controls (%), stronger effect = higher value, % at 25 µM;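 active means current increase at least 3 SD of the untreated controls above them in both duplicate recordings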
Of the large screens only hits and unclear results are named; the others gave an inactive call (follow-up assays come after a bar, where shown).

CC(NC(=O)c1cc([N+](=O)[O-])cc([N+](=O)[O-])c1)C1CC2CCC1C2 (centres undefined)	none
Cc1cccc(-c2nc(CN3CCCC(C(=O)NC4CCCCC4)C3)c(C)o2)c1 (centres undefined)	none (no result: KCNQ2 pot)
Cc1ccc(CNc2ncc(-c3ccc4c(c3)OCO4)n2C)cc1	KCNQ2 block -6 | Kir21 conf inh 22% | HEK293 ctr inactive
COc1cccc2sc(Nc3nnc(-c4cccs4)o3)nc12	KCNQ2 pot 10.4 | Kir21 conf inh inactive | HEK293 ctr 350.0% | CHO-K1 Tl ctr 80.4 | KCNQ1 sel pot inactive | KCNQ2 pot confirm 50.3 | Kir2-1 sel inactive | KCNQ2 W236L pot inactive
COc1cccc(-n2c(SCC(=O)NCc3cccs3)nc3ccccc3c2=O)c1	none (no result: KCNQ2 pot)
Cc1cc(C)c2[nH]c(O)c(N=NC(=S)NCC3CCCO3)c2c1 (centres undefined)	none
COc1ccc(S(=O)(=O)Nc2cc(C)ccc2OC)cc1C	none (no result: KCNQ2 pot) | Kir21 conf inh 77% | HEK293 ctr inactive
CCOC(=O)CN(C(=O)CSc1nnc(CNc2ccc(C)cc2C)n1CC)c1ccccc1	none (no result: KCNQ2 pot)
CCOc1ccc(-c2cc(CCCC(=O)NCCC(C)C)no2)cc1	none
O=C1NC(c2ccccc2O)Nc2ccccc21 (centres undefined)	none (no result: KCNQ2 pot)
CS(=O)(=O)c1ccc(-c2nnc(NC(=O)c3ccco3)o2)cc1	none
COc1ccc(OCC(=O)N/N=C2\CCCc3ccccc32)cc1	none (no result: KCNQ2 pot)
CC(=O)/C=C/n1c(=S)oc2ccccc21	KCNQ2 pot 5.37 | Kir21 conf inh inactive | HEK293 ctr inactive | CHO-K1 Tl ctr inactive | KCNQ1 sel pot inactive | KCNQ2 pot confirm inactive | Kir2-1 sel inactive
Cc1ccc(S(=O)(=O)Nc2nc3ccccc3nc2Nc2cccc(S(=O)(=O)N3CCCC3)c2)cc1	none (no result: KCNQ2 pot)
Cc1cccc(NC(=O)NCc2ccc3c(c2)OCO3)c1	KCNQ2 pot 11.1 | Kir21 conf inh inactive | HEK293 ctr inactive | CHO-K1 Tl ctr 4.1 | KCNQ1 sel pot inactive | KCNQ2 pot confirm 20.1 | Kir2-1 sel inactive | KCNQ2 W236L pot inactive
O=C1c2ccccc2NC(c2ccc(Br)s2)N1O (centres undefined)	KCNQ2 pot 7.8 | Kir21 conf inh inactive | HEK293 ctr 288% | CHO-K1 Tl ctr 1.4 | KCNQ1 sel pot 27 | KCNQ2 pot confirm 22 | Kir2-1 sel inactive | KCNQ2 W236L pot inactive
Cc1nn(CCC#N)c(N)c1C1(O)C(=O)Nc2c(Cl)cc(Cl)cc21 (centres undefined)	none (no result: KCNQ2 pot)
O=C1c2cccnc2C(=O)N1Cc1ccco1	none
C=C(C)C1CC=C(C)/C(=N/NC(=O)COc2cccc(C)c2)C1 (centres undefined)	none
CCN(CC(=O)NC(=O)NC1CCCCC1)Cc1nc2ccccc2c(=O)[nH]1	KCNQ2 pot 10 | Kir21 conf inh inactive | HEK293 ctr inactive | CHO-K1 Tl ctr 63 | KCNQ1 sel pot 17 | KCNQ2 pot confirm 34 | Kir2-1 sel inactive | KCNQ2 W236L pot inactive
COc1ccc(NC(=O)CN(C)C(=O)c2ccccc2CCc2ccccc2)cc1	none (no result: KCNQ2 pot)
COc1cccc(-c2noc(C(C)n3nc(C)c([N+](=O)[O-])c3C)n2)c1 (centres undefined)	none (no result: KCNQ2 pot)
Cc1ccc(S(=O)(=O)NC(=O)Nc2cccc([N+](=O)[O-])c2)cc1	none (no result: KCNQ2 pot)
CSc1ccc2c(c1)N(CCC1CCCCN1C)c1ccccc1S2 (centres undefined)	KCNQ2 block -5.8 | Kir21 conf inh 23% | HEK293 ctr inactive
C=CCNCCCOc1ccc(Cl)cc1C(C)(C)C	none (no result: KCNQ2 pot) | Kir21 conf inh 28% | HEK293 ctr inactive
Clc1ccc(CSc2ccc(-c3ccccn3)nn2)cc1	none (no result: KCNQ2 pot)
O=C1c2c(O)cc(O)cc2O[C@@]12c1c(cc(O)c3c1O[C@H](c1ccc(O)cc1)[C@@H](O)C3)O[C@@H]2c1ccc(O)cc1	none
Cc1cc(C)c(C(=O)CSc2nnc(C)s2)c(C)c1	none
C=CCn1c(=S)[nH]c2scc(-c3cccs3)c2c1=O	KCNQ2 pot 25 | Kir21 conf inh inactive | HEK293 ctr 512% | CHO-K1 Tl ctr 12 | KCNQ1 sel pot inactive | KCNQ2 pot confirm 106 | Kir2-1 sel inactive | KCNQ2 W236L pot inactive
FC(F)(F)c1cccnc1Oc1ccc(C2=NCCS2)cc1	KCNQ2 pot 5.37 | Kir21 conf inh inactive | HEK293 ctr inactive | CHO-K1 Tl ctr inactive | KCNQ1 sel pot 30.1 | KCNQ2 pot confirm 12.6 | Kir2-1 sel inactive | KCNQ2 W236L pot inactive
COc1cc(C)c(S(=O)(=O)NOCc2ccccc2)c(C)c1C	none (no result: KCNQ2 pot) | Kir21 conf inh inactive | HEK293 ctr inactive
CSc1nsc(NC(=O)OCc2ccc(Cl)cc2)n1	KCNQ2 pot 5.8 | Kir21 conf inh inactive | HEK293 ctr inactive | CHO-K1 Tl ctr 89 | KCNQ1 sel pot inactive | KCNQ2 pot confirm inactive | Kir2-1 sel inactive
CN1CCN(S(=O)(=O)c2ccc(Br)s2)CC1	none
COc1ccccc1CNCc1cc(Br)ccc1OC	none
CON/C=N/C(=S)Nc1ncc(C(F)(F)F)cc1Cl	KCNQ2 pot 12 | Kir21 conf inh inactive | HEK293 ctr 218% | CHO-K1 Tl ctr inactive | KCNQ1 sel pot 32 | KCNQ2 pot confirm 18 | Kir2-1 sel inactive | KCNQ2 W236L pot inactive
CS(=O)(=O)c1ccc(C(=O)N(CCc2ccccc2)Cc2ccccc2)cc1	none (no result: KCNQ2 pot)
CCS(=O)(=O)Nc1cccc(C2=NN(S(=O)(=O)c3ccccc3)C(c3ccco3)C2)c1 (centres undefined)	none
CCn1c(COc2ccc(C)cc2)nnc1SCc1ccc(C#N)cc1	none (no result: KCNQ2 pot) | Kir21 conf inh 68% | HEK293 ctr inactive
COc1cccc(-c2nn3c(-c4ccccn4)nnc3s2)c1	none (no result: KCNQ2 pot)
CCCNC(=O)c1ccccc1NC(=O)c1ccccc1N(C)S(=O)(=O)c1ccccc1	none (no result: KCNQ2 pot)
COc1ccc(CNCCC(c2ccccc2)c2ccc(OC(C)C)cc2)cc1OC (centres undefined)	none (no result: KCNQ2 pot)
Cc1ccc(C(=O)Nc2ccn(Cc3ccc(F)cc3)n2)o1	none
CC1(C(=O)N/N=C/c2ccc3c(c2)OCO3)CC1(Br)Br (centres undefined)	none (no result: KCNQ2 pot)
Cc1cc(C)nc(/N=C(\NC(=O)C(C)(C)C)Nc2ccccc2)n1	none
Cc1c(OCC(=O)NCCCN2CCOCC2)ccc2c(-c3ccccc3)cc(=O)oc12	none
Brc1csc(/C=N/Nc2nc3ccccc3s2)c1	none
CCC1COCCS(=O)(=O)N1Cc1ccc(C)cc1 (centres undefined)	none
